Laboratory results: PubChem BioAssay (NCI)
Compounds without any hit were thinned out: in the full panel of roughly 83,000, 20% have a hit.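 Treatment: one concentration, 48 hours, 96-well format. Scoring: percent growth, with anything below 10 considered active.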 Unmarked numbers belong to inactive results. The source made the active and inactive calls.

What was measured:
Assay in all cases: NCI-60 one-dose screen, 48 h (100 = growth as untreated, 0 = no growth, -100 = all killed)
Conditions in all cases: 10 µM unless noted
HCT-15 colon = test system: HCT-15 colon
HT29 colon = test system: HT29 colon
SNB-75 CNS = test system: SNB-75 CNS
SNB-19 CNS = test system: SNB-19 CNS
U251 CNS = test system: U251 CNS
PC-3 prostate = test system: PC-3 prostate
SK-MEL-5 melanoma = test system: SK-MEL-5 melanoma
UACC-62 melanoma = test system: UACC-62 melanoma
LOX IMVI melanoma = test system: LOX IMVI melanoma
SK-MEL-28 melanoma = test system: SK-MEL-28 melanoma
SK-MEL-2 melanoma = test system: SK-MEL-2 melanoma
EKVX NSCLC = test system: EKVX NSCLC
SN12C renal = test system: SN12C renal
UO-31 renal = test system: UO-31 renal
TK-10 renal = test system: TK-10 renal
ACHN renal = test system: ACHN renal
CAKI-1 renal = test system: CAKI-1 renal
A498 renal = test system: A498 renal
CCRF-CEM leukemia = test system: CCRF-CEM leukemia
MOLT-4 leukemia = test system: MOLT-4 leukemia

| SMILES | growth (HCT-15 colon) | growth (HT29 colon) | growth (SNB-75 CNS) | growth (SNB-19 CNS) | growth (U251 CNS) | growth (PC-3 prostate) | growth (SK-MEL-5 melanoma) | growth (UACC-62 melanoma) | growth (LOX IMVI melanoma) | growth (SK-MEL-28 melanoma) | growth (SK-MEL-2 melanoma) | growth (EKVX NSCLC) | growth (SN12C renal) | growth (UO-31 renal) | growth (TK-10 renal) | growth (ACHN renal) | growth (CAKI-1 renal) | growth (A498 renal) | growth (CCRF-CEM leukemia) | growth (MOLT-4 leukemia) |
| --- | --- | --- | --- | --- | --- | --- | --- | --- | --- | --- | --- | --- | --- | --- | --- | --- | --- | --- | --- | --- |
| COC(=O)c1c(C(=O)OC)c2c3ccccc3c3ccccc3n2c1C(=O)C(C)(C)C | 46.6% | 71.9% | 83.5% | 96.2% | 85.3% | 35.3% | 46.8% | 50.1% | 81.4% | 92.5% | 83.4% | 96.2% | 87.3% | 75.4% | 105% | 82% | 60.7% | 132% | 65.6% | 45.7% |
| COc1ccc(-n2c(NC(=O)N3CCN(C)CC3)c(C#N)c3ccccc32)cc1 | 57.5% | 84.2% | -4.12% (active) | 52.9% | 41.9% | 58.2% | 37.4% | 50.9% | 9.35% (active) | 68.8% | 72.9% | 12.3% | 23% | -15.6% (active) | 12.4% | 21.9% | 15% | 139% | 60.5% | 43.9% |
| CC1=C(C(=O)OCc2ccccc2)C(c2cccc3ccccc23)n2c(nc3ccccc32)N1 (stereo not given) | 21.7% | 3.87% (active) | -15.1% (active) | 40.9% | 24.9% | 22.8% | 3.71% (active) | 17.3% | 36.1% | 50.5% | 18% | 41.9% | 30.6% | 34.2% | 66.6% | 41.1% | 30.5% | 62.6% | 25.8% | 32.3% |
| CCC(=O)c1c2c(c3ccc4c5ccccc5ccc4n13)C(=O)c1ccccc1C2=O | 66.8% | 94.2% | 113% | 66.7% | 90.4% | 77.1% | -23.6% (active) | 54.9% | 50.1% | 76.4% | 89.2% | 71.2% | 85.6% | 59.8% | 122% | 83.3% | 84% | 215% | 100% | 89.6% |
| CCCCN1C(=O)/C(=C\C(=O)c2cc3ccccc3oc2=O)c2ccccc21 | 2.32% (active) | 71.2% | 61.6% | 91.3% | 88.2% | 83.3% | 84.5% | 65.8% | 57% | 52.2% | 79.8% | 84.5% | 56.2% | 32.1% | 57.7% | 0.901% (active) | 70.8% | 161% | 25.5% | 3.77% (active) |
| COc1ccc(-c2cc(C)nc3[nH]c(=O)sc23)cc1 | 88.1% | 93.3% | -4.05% (active) | 53.6% | 9.93% (active) | 81.3% | 80.4% | 60.9% | 45.9% | 89.8% | 100% | 89.5% | 43.2% | 3.27% (active) | 17.1% | 31.9% | 40.5% | 6.1% (active) | 81.5% | 86.8% |
| O=C(N/N=C/c1ccc(Br)o1)c1[nH]c2ccc(Br)cc2c1-c1ccccc1 | -6.94% (active) | -46.2% (active) | -18.3% (active) | 0.0073% (active) | -75.3% (active) | 7.74% (active) | -78.5% (active) | 5.43% (active) | -62.8% (active) | -20.9% (active) | 3.4% (active) | 12.6% | -59.1% (active) | -34% (active) | 9.96% (active) | -21.3% (active) | 2.87% (active) | -7.37% (active) | 4.07% (active) | -0.952% (active) |
| CCOc1ccccc1[C@H]1C(C(=O)c2ccc(Cl)cc2)C2(N[C@@H]1c1ccccc1)C(=O)Nc1ccccc12 (stereo not given in full) | 7.49% (active) | -0.161% (active) | 46.9% | 27% | 29.9% | 7.19% (active) | -90.7% (active) | -4.32% (active) | -48.1% (active) | 40.8% | -46.5% (active) | 9% (active) | -77.8% (active) | 8.77% (active) | 36% | 2.68% (active) | 8.88% (active) | -2.33% (active) | 12.1% | -26.4% (active) |
| O=C(Nc1ccc(Br)cc1)Nc1ccc(-c2ccc3c(c2)NC(=O)/C3=C\c2ccc[nH]2)cc1 | 42.8% | 23.1% | 59.2% | 75.2% | 39.5% | 52.6% | 33.1% | 24.7% | 25.6% | 57.5% | 36.7% | 42.3% | 52.5% | 20.6% | 52.3% | 30% | 31.1% | 105% | 25.3% | 35.6% |
| CN(C)c1nc(NCCNS(=O)(=O)c2ccc(C(=O)/C=C/c3ccc(Cl)cc3)cc2)nc(N2CCOCC2)n1 | -53% (active) | -80.6% (active) | 45.4% | 60% | -92% (active) | 21.1% | 46.2% | 52.5% | -94.3% (active) | 76.6% | 68.9% | 49.6% | 53.4% | -61% (active) | 62.5% | 21.8% | -61.2% (active) | 87.6% | 3.45% (active) | 3.71% (active) |
| O=C1c2cccc3c(N4CCN(c5ccccc5)CC4)ccc(c23)C(=O)N1c1cccc(-c2nn(-c3ccccc3)cc2-c2nc3ccccc3s2)c1 | 112% | 116% | 98.1% | 100% | 100% | 85.9% | 99% | 91.4% | 94.5% | 104% | 106% | 86.6% | 103% | 68.1% | 129% | 94.9% | 83.3% | 126% | 98.8% | 99.4% |
| Cc1cccc(-c2ccccc2Oc2ccc3nnc(Cl)n3n2)c1 | 99.6% | 107% | 89.4% | 97.8% | 94.6% | 103% | 98.5% | 96.8% | 93.7% | 107% | 105% | 98.2% | 101% | 90.6% | 103% | 105% | 92.2% | 117% | 103% | 103% |
| CC1CCc2c(sc3nc(SCC(=O)c4cccc([N+](=O)[O-])c4)n(-c4ccccc4)c(=O)c23)C1 (stereo not given) | 73.6% | 67.9% | 85.8% | 59% | 17.6% | 82.1% | 82.6% | 91.9% | 53.7% | 101% | 94.6% | 88% | 57.1% | 91.5% | 72.3% | 31.3% | 12.4% | 115% | 61.8% | 60.2% |
| Cc1ccc(C2CC(c3ccc(S(=O)(=O)NCCNc4nc(N(C)C)nc(N5CCOCC5)n4)cc3)=Nc3c(N)nc(N)nc3N2)cc1 (stereo not given) | 44.5% | 17.9% | 59.5% | 57.3% | 50.6% | 27.9% | 34.5% | 71.1% | 17.7% | 71.1% | 86.2% | 38.4% | 51.5% | 36.9% | 96.4% | 68.2% | 43.4% | 105% | 17.3% | 3.09% (active) |
